Test results as given in PubChem BioAssay.
The source made the active and inactive calls. Unless noted, how the calls were made is not given here.

Columns and labels:
[1] = test system: Wnt5a (protein binding on small-molecule microarray); experiment: Wnt5a binders on small-molecule microarray, primary screen, biophysical, 635/667 nm fluorescence (AID 1142); conditions: 635 nm fluorescence, higher = more signal;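 further: fluorescence read at 667 nm with signal to noise per printed feature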
[2] = cell viability in Huh7 cells, primary screen, cytotoxicity control for HCV replication inhibitor project, CellTiter-Glo luminescence, basal, 48 h (AID 1143); conditions: Huh7 HCV replicon, higher = more signal, called active from +8 up or from −8 down;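 further: Huh7 hepatoma cells carrying a hepatitis C replication reporter with no stimulus; test concentration not given here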
[3] = P. aeruginosa biofilm formation inhibitors, primary screen, PAO1 strain, BacTiter-Glo luminescence, LB-PBS (AID 1144); conditions: 12 h, higher = more signal
[4] = CREB reporter modulators without forskolin, primary screen, cell-based, PC12, CRE-LacZ reporter, unstimulated (AID 1145); conditions: no forskolin, luminescence, 4.5 h, higher = more signal, called active from +8 up or from −8 down
[5] = CREB reporter modulators under forskolin, primary screen, cell-based, PC12, CRE-LacZ reporter, forskolin-stimulated (AID 1146); conditions: luminescence, 4.5 h, higher = more signal, called active from +8 up or from −8 down;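 further: PC12 cells with 6xCRE LacZ reporter stimulated by forskolin 10 µM; beta-galactosidase reporter signal reflecting CREB driven transcription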
[6] = molecular target: Streptavidin (Streptomyces avidinii) (UniProt P22629); experiment: streptavidin binders on small-molecule microarray, primary screen, artefact control for SMM compound annotation, biophysical, 635/667 nm fluorescence (AID 1147); conditions: streptavidin binding, higher = more signal;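 further: signal reflects streptavidin binding to arrayed compounds as a control protein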
[7] = small-molecule binders of probe aInhba, primary screen, biochemical, small-molecule microarray, 635/667 nm fluorescence (AID 1148); conditions: higher = more signal;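 further: score merges 667nm spot fluorescence with signal-to-noise for antibody binding to printed compounds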
[8] = molecular target: Torsin-1A (Homo sapiens) (UniProt O14656); experiment: torsin A binders from cell lysate, primary screen, small-molecule microarray, wild-type, 635/667 nm (AID 1149); conditions: COS7 hTOR1A-WT lysate, 635 nm fluorescence, higher = more signal
[9] = molecular target: Torsin-1A (Homo sapiens) (UniProt O14656); experiment: small-molecule binders of mutant TOR1A in lysate, primary screen, cell lysate, small-molecule microarray, COS7 lysate, 635/667 nm fluorescence (AID 1150); conditions: COS7 hTOR1A mutant lysate, 635 nm fluorescence, higher = more signal;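 further: score pools 667 nm emission and signal to noise measuring lysate protein binding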
[10] = test system: Sonic hedgehog protein (Shh); experiment: small-molecule binders of Shh protein, primary screen, biochemical, small-molecule microarray, 635/667 nm fluorescence (AID 1151); conditions: small-molecule microarray binding, 635 nm fluorescence; higher = more signal;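 further: Shh protein binding to compounds spotted on small-molecule microarray slides; score combines spot fluorescence intensity with signal-to-noise across triplicate slides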
[11] = E. coli DRC41 culture turbidity changes, primary screen, E. coli filamentation inducer project, strain DRC41, OD650, 48 h (AID 1152);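 further: E. coli MC1000 strain DRC41 lacking acrAB efflux pump and sulA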; conditions: E. coli DRC41 (acrAB sulA), higher = more signal, called active from +8 up or from −8 down
[12] = small-molecule binders of probe aLefty1, primary screen, biochemical, small-molecule microarray, 635/667 nm fluorescence (AID 1153); conditions: higher = more signal;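 further: score merges spot fluorescence with signal-to-noise ratio from the scanned slide images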
[13] = PSAC antagonists in infected red cells, primary screen, cell-based, P. falciparum Indochina, OD700, 1 h (AID 1154); conditions: P. falciparum Indochina infected RBC osmotic lysis, higher = more signal, called active from +8 up or from −8 down
[14] = PSAC antagonists in infected red cells, primary screen, cell-based, P. falciparum Indochina, OD700, 2 h (AID 1155);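 further: lysis reports solute entry through the parasite surface anion channel PSAC; channel blockers reduce lysis of infected cells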; conditions: P. falciparum Indochina infected erythrocytes, osmotic lysis OD700; higher = more signal, called active from +8 up or from −8 down
[15] = osmotic lysis modulators in infected erythrocytes, primary screen, PSAC antagonist project, cell-based, P. falciparum Indochina, OD700, 3 h (AID 1156); conditions: higher = more signal, called active from +8 up or from −8 down
[16] = PSAC antagonists in infected red cells, primary screen, cell-based, P. falciparum Indochina, OD700, 18 h (AID 1157); conditions: P. falciparum Indochina infected erythrocytes, osmotic lysis OD700, 18 h; higher = more signal, called active from +8 up or from −8 down
[17] = modulators of S6 phosphorylation in cells, primary screen, cell-based, A549, cytoblot, luminescence, serum-stimulated (AID 1158); conditions: A549 phospho-S6 cytoblot, 5 h, higher = more signal;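 further: serum-stimulated A549 lung adenocarcinoma cells; signal is phosphorylated S6 detected by cytoblot immunostaining with HRP secondary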
[18] = molecular target: NADPH oxidase 2 (Homo sapiens) (UniProt P04839); experiment: NOX2-dependent H2O2 signal modulators, primary screen, NOX inhibitor project, cell-based, HEK293-NOX2, PMA-stimulated, Amplex Red fluorescence (AID 1159); conditions: 45 min, higher = more signal, called active from +8 up or from −8 down; further: test concentration not given here
[19] = molecular target: NADPH oxidase 4 (Homo sapiens) (UniProt Q9NPH5); experiment: NOX4-dependent H2O2 signal modulators, primary screen, NOX inhibitor project, cell-based, HEK293-NOX4, tetracycline-induced, Amplex Red fluorescence (AID 1160); conditions: 45 min, higher = more signal, called active from +8 up or from −8 down
[20] = molecular target: NADPH oxidase 5 (Homo sapiens) (UniProt Q96PH1); experiment: NOX5-dependent H2O2 signal modulators, primary screen, NOX inhibitor project, cell-based, HEK293-NOX5, Amplex Red fluorescence (AID 1161); conditions: HEK293-NOX5, ionomycin, 45 min, higher = more signal
Sequence of NADPH oxidase 5 (Homo sapiens) (Q96PH1 whole entry, looked up): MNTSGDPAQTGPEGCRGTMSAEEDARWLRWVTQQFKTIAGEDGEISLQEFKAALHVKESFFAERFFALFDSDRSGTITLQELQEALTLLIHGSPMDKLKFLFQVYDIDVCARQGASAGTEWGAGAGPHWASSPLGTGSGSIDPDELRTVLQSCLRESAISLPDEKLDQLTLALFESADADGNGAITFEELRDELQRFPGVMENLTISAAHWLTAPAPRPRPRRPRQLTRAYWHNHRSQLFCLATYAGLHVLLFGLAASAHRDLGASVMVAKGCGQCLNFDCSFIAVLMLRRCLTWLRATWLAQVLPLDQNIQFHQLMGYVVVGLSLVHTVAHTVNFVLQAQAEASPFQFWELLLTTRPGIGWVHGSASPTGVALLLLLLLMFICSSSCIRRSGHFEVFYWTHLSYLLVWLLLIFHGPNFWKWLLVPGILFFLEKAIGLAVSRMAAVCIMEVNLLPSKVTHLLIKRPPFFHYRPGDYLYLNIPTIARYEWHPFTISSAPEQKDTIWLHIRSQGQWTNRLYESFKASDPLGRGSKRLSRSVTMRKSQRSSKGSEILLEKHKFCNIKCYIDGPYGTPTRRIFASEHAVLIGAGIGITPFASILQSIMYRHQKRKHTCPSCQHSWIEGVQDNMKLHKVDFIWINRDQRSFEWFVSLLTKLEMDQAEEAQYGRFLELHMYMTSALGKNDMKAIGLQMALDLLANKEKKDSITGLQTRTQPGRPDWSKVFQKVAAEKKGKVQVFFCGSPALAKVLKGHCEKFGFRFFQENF

Sequence of Torsin-1A (Homo sapiens) (O14656 whole entry, looked up): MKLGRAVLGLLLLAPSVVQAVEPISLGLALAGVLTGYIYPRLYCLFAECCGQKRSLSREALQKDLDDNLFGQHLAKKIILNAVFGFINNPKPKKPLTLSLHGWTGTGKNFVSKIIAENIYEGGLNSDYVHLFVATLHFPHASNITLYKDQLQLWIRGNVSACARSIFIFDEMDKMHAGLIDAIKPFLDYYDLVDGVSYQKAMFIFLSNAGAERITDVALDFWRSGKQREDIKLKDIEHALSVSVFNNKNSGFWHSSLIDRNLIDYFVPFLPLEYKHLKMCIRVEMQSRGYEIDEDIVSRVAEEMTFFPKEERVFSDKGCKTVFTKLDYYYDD
Sequence of NADPH oxidase 2 (Homo sapiens) (P04839 whole entry, looked up): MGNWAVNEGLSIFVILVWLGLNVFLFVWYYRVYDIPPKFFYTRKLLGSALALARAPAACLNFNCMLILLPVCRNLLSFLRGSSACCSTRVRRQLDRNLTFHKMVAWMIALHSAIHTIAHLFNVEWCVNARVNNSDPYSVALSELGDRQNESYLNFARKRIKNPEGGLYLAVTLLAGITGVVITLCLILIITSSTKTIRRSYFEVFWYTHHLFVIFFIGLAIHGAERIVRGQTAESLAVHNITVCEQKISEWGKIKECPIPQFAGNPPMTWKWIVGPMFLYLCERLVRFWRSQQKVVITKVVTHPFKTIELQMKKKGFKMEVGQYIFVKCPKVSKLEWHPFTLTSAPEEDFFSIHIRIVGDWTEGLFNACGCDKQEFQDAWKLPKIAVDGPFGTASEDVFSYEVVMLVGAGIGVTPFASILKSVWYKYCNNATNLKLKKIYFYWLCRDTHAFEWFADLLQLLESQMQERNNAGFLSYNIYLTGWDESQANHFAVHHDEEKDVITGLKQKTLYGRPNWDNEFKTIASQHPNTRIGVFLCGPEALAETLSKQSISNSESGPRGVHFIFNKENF
Sequence of NADPH oxidase 4 (Homo sapiens) (Q9NPH5 whole entry, looked up): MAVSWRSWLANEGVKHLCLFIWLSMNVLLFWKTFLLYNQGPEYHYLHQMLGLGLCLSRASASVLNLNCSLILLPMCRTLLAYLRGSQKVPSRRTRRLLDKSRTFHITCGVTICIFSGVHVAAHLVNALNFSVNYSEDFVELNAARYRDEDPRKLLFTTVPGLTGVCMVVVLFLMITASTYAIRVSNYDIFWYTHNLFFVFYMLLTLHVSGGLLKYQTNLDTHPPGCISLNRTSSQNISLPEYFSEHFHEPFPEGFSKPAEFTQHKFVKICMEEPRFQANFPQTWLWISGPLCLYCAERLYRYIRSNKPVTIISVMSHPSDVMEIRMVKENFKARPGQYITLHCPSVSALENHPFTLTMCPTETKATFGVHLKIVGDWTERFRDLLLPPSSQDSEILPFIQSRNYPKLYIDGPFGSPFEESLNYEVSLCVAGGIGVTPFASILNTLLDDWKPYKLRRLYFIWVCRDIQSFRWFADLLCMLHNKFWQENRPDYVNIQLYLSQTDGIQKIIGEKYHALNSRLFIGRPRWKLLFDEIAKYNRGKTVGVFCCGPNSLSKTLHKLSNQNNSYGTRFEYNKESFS
Sequence of Streptavidin (Streptomyces avidinii) (P22629 whole entry, looked up): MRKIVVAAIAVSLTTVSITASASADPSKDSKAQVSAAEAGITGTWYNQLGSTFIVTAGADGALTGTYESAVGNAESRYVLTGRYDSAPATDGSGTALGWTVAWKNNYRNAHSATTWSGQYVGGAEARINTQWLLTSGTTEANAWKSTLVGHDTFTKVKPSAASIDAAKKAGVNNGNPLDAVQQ

SMILES	composite z-score [1]	z-score [2]	z-score [3]	z-score [4]	z-score [5]	composite z-score [6]	composite z-score [7]	composite z-score [8]	composite z-score [9]	composite z-score [10]	z-score [11]	composite z-score [12]	z-score [13]	z-score [14]	z-score [15]	z-score [16]	z-score [17]	z-score [18]	z-score [19]	z-score [20]
O=C(CS)NCCCCCNC(=O)[C@H]1C[C@H]2C(=O)NCC(=O)N2[C@H]1c1ccc(O)cc1	-0.55	-0.173 (inactive)	-0.196 (inactive)	-1.49 (inactive)	-0.684 (inactive)	-1.11	-0.264	-0.518	0.113	0.0174	1.43 (inactive)	-0.479	0.279 (inactive)	-0.723 (inactive)	-0.813 (inactive)	-2.32 (inactive)	-0.0935	-0.297 (inactive)	0.243 (inactive)	1.16
COC(=O)c1c(CC[C@@H](CO)NC(=O)NCCc2c[nH]c3ccccc23)oc(C(=O)Cc2ccccc2)c1C(=O)OC	-0.229	-0.195 (inactive)	0.604 (inactive)	1.37 (inactive)	-0.713 (inactive)	-0.322	-0.188	0.207	0.0487	0.0213	0.659 (inactive)	-0.423	7.43 (inactive)	-0.0918 (inactive)	-0.366 (inactive)	-1.01 (inactive)	0.814	-2.09 (inactive)	-1.16 (inactive)	-0.595
COc1ccc(C(=O)Nc2cccc(CN3C(=O)[C@]4(O[C@H](CCn5cc(CCO)nn5)[C@@H]([Si](C)(C)c5ccc(OC)cc5)[C@@H]4C)c4ccccc43)c2)cc1	0.224	-7.97 (inactive)	-0.0511 (inactive)	0.963 (inactive)	-1.52 (inactive)	0.38	-0.0963	0.188	0.359	1.21	-0.856 (inactive)	-0.0061	6.78 (inactive)	2.29 (inactive)	0.155 (inactive)	1.7 (inactive)	-0.815	-1.91 (inactive)	-0.0331 (inactive)	2.87
C[N+](C)(C)CCCC[C@@H]1NC(=O)[C@@H]2C[C@H](C(=O)NCCCCCCNC(=O)CS)[C@H](c3ccc(O)cc3)N2C1=O	-0.387	-0.195 (inactive)	-0.421 (inactive)	0.0165 (inactive)	1.45 (inactive)	0.553	-0.0963	0.296	0.461	0.586	-0.432 (inactive)	-0.101	2.2 (inactive)	0.244 (inactive)	-3.26 (inactive)	-0.114 (inactive)	-0.489	0.614 (inactive)	0.449 (inactive)	0.0101
COc1ccc(NN2C(C(O)c3ccc(N(C)C)cc3)C=CC3C(=O)N(C4CCCCC4)C(=O)C32)cc1 (stereo not given)	0.66	-0.759 (inactive)	-0.805 (inactive)	-0.583 (inactive)	-0.249 (inactive)	1.46	0.346	0.0944	1.11	0.0202	-0.446 (inactive)	0.384	5.03 (inactive)	0.589 (inactive)	0.193 (inactive)	0.484 (inactive)	-0.25	-0.759 (inactive)	-3.43 (inactive)	-2.98
COC(=O)c1c(CC[C@@H](CO)NC(=O)N[C@@H](Cc2ccccc2)Cn2cc(-c3ccccn3)nn2)oc(C(=O)N2CCOCC2)c1C(=O)OC	-0.216	-0.625 (inactive)	-0.301 (inactive)	0.498 (inactive)	-0.248 (inactive)	-0.0372	0.0184	-0.481	0.182	1.72	-0.55 (inactive)	0.149	0.179 (inactive)	0.571 (inactive)	0.521 (inactive)	0.729 (inactive)	0.291	-1.76 (inactive)	-0.4 (inactive)	-1.88
O=C1O[C@H](c2ccccc2)[C@H](c2ccccc2)N2[C@H]1[C@@H](C(=O)NC[C@H](O)c1ccccc1)[C@]1(C(=O)Nc3ccc(C#CC4=CCCCC4)cc31)[C@H]2c1ccccc1OCCO	0.401	-6.13 (inactive)	-0.297 (inactive)	-0.0784 (inactive)	-0.0119 (inactive)	0.787	0.0659	0.0585	0.223	0.134	-0.161 (inactive)	0.199	1.84 (inactive)	2.06 (inactive)	-0.932 (inactive)	2.06 (inactive)	0.233	1.42 (inactive)	1.04 (inactive)	1.83
COC(=O)c1c2oc(c1C(=O)OC)C(=O)NC1(CCCCC1)c1cn(nn1)C[C@H](Cc1ccccc1)NC(=O)N[C@H](CO)CC2	-0.151	-0.275 (inactive)	-0.926 (inactive)	3.49 (inactive)	-0.696 (inactive)	1.05	-0.05	-0.299	0.113	1.32	2.35 (inactive)	-0.258	1.66 (inactive)	-0.265 (inactive)	0.869 (inactive)	0.285 (inactive)	0.229	-0.463 (inactive)	1.26 (inactive)	-0.0346
